TDP1 cell CPT: qHTS for Inhibitors of human tyrosyl-DNA phosphodiesterase 1 (TDP1): qHTS in cells in presence of CPT | chicken DT40 Tdp1-/-;hTDP1 cells + 20 nM CPT, ATP luminescence, 48 h | Potency, µM (top dose mostly 46.2 µM), actives largely listed as inhibitors | 12% of 420,000 active | AID 686979, 2013; further: nearly all actives have a fitted effect of over 55% in size
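Cell growth measured by CellTiter-Glo luminescence after a minimum 48 h, 37 C compound exposure with 20 nM CPT in Tdp1-knockout DT40 cells stably expressing hTDP1, seeded 400/well; qHTS titration format.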
HT1080-NT tox: qHTS for induction of synthetic lethality in tumor cells producing 2HG: qHTS for the HT-1080-NT fibrosarcoma cell line; HT-1080-NT fibrosarcoma viability, CellTiter-Glo ATP luminescence, 48 h; 1.6% of 360,000 active; Potency, µM (doses to about 46.1 µM), hits mostly cytotoxic;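 further: NT is the 2HG producing partner of a matched IDH1 knockdown line; nearly all actives have a fitted effect of over 55% in size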
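Fibrosarcoma NT cells, 750 per well in 5% FBS RPMI, were exposed to compound for 48 hours. Viability: CellTiter-Glo luminescence.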
ALOX12 inh: Primary qHTS assay for inhibitors of human arachidonate 12S-lipoxygenase (ALOX12): Round 2; AID 1671190, 2021; 1.1% of 580,000 active; purified 12hLO, xylenol orange hydroperoxide absorbance; Polyunsaturated fatty acid lipoxygenase ALOX12 (Homo sapiens), P18054; Potency, µM (series often up to 108 µM), actives largely listed as inhibitors
Target sequence (P18054 whole entry, looked up): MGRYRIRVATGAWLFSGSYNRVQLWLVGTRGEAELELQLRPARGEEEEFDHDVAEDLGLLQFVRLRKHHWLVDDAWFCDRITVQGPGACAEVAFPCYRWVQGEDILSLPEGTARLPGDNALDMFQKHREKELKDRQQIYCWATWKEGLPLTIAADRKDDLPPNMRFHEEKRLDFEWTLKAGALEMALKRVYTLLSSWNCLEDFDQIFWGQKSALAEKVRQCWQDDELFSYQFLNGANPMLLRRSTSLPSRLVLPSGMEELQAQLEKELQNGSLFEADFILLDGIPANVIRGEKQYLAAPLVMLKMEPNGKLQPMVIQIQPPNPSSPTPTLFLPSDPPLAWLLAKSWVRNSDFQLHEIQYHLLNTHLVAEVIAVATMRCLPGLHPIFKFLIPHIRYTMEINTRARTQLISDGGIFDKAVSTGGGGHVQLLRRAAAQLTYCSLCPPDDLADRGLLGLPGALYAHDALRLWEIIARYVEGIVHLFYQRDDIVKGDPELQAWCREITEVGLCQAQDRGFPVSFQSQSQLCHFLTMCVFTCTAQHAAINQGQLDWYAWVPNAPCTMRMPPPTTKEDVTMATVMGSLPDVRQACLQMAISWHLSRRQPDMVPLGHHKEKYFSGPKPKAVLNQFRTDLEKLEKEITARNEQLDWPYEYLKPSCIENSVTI
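Hydroperoxide product was detected by ferrous iron/xylenol orange as the 573 to 405 nm absorbance ratio. Arachidonic acid at 40 uM (final) was turned over for 30 min at room temperature by 150 nM human 12hLO, pH 7.0 Hepes buffer, after 15 min compound preincubation.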
DT40 TDP1 no CPT: qHTS for Inhibitors of human tyrosyl-DNA phosphodiesterase 1 (TDP1): qHTS in cells in absence of CPT; DT40 Tdp1-/- hTDP1 cells, no CPT, ATP luminescence, 48 h; AID 686978, 2013; 15% of 420,000 active; Potency, µM (series often up to 46.2 µM), hits mostly inhibitors; further: nearly all actives have a fitted effect of over 55% in size
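Readout: luminescence from CellTiter-Glo after 30 min in the dark at RT. Cells: DT40 Tdp1-/- with stable hTDP1, 400/well. Exposure: compounds alone, ≥48 hr, 37 °C.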
HT1080 IDH1KD tx: qHTS for induction of synthetic lethality in tumor cells producing 2HG: qHTS for the HT-1080-IDH1KD cell line; 2% of 360,000 active; AID 686971, 2013; Potency, µM (series often up to 46.1 µM), actives largely listed as cytotoxic; HT-1080 IDH1 knockdown viability, ATP luminescence, 48 h
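Luminescent ATP read-out (CellTiter-Glo, 10 min at room temperature) after 48 h compound exposure at 37 °C gave viability of IDH1-knockdown HT-1080 cells. Activity was normalised to DMSO and cell-free wells, then fitted as concentration-response curves.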
IL-1B inflam inh: qHTS for Inhibitors of Inflammasome Signaling: IL-1-beta AlphaLISA Primary Screen; THP-1 LPS/ATP IL-1B secretion, AlphaLISA, 16 h; hits give low values; 4.7% of 360,000 active; activity change, % at 57.5 µM; AID 743279, 2014; in the data active means activity change below about -50%; inconclusive means mostly about -30% to -49%
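Secreted IL-1B measured by AlphaLISA bead assay after 16 h compound exposure of THP-1 cells; compounds (final up to 57.5 uM) added 1 h before LPS (250 ng/mL) and ATP (1.25 mM) stimulation; lower signal means less secretion.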
Each line names hits and unclear results; the compound was inactive in the other large screens. Only a selection was taken, and hits are over-represented in it overall. Unless noted, the call rests on the fitted dose curve; in most records, active means well fitted curve in the direction sought with a large enough effect; inconclusive means small, poorly fitted or top-dose-only effect, or another doubt; inactive means no such curve, though single readings can be large; an effect the other way counts as inactive or inconclusive.

CCCNc1cc(N2CCC(CCC(=O)NCc3cccc(OC)c3)CC2)ncn1	none (no result: TDP1 cell CPT, HT1080-NT tox, DT40 TDP1 no CPT, HT1080 IDH1KD tx, IL-1B inflam inh)
CN(Cc1ccco1)C(=O)CCc1ncc(-c2c(F)cccc2F)o1	none (no result: TDP1 cell CPT, HT1080-NT tox, DT40 TDP1 no CPT, HT1080 IDH1KD tx, IL-1B inflam inh)
Clc1cccc(CN2CCc3c([nH]c4ccccc34)C2)c1	TDP1 cell CPT inconclusive, HT1080-NT tox inconclusive, DT40 TDP1 no CPT inconclusive, HT1080 IDH1KD tx inconclusive, IL-1B inflam inh -98.3
COc1ccc(-c2noc(CC3CCN(C(=O)c4cc(Cl)ccc4F)CC3)n2)cc1	none (no result: TDP1 cell CPT, HT1080-NT tox, DT40 TDP1 no CPT, HT1080 IDH1KD tx, IL-1B inflam inh)
Cc1ccc2nc(Nc3nc(C)cc(-c4ccccc4)n3)[nH]c(=O)c2c1	TDP1 cell CPT 21µM, DT40 TDP1 no CPT 15µM
CC(C)(C)OC(=O)CNC(=O)c1nc[nH]c1C(=O)N1CCN(C(=O)OC(C)(C)C)CC1	none
Cc1nc2ccccn2c1C(=O)N/N=C/c1ccccc1	none
O=C1NC(=O)C(=Cc2ccc(Cl)cc2Cl)S1	TDP1 cell CPT inconclusive, HT1080-NT tox inconclusive, ALOX12 inh 40µM, DT40 TDP1 no CPT inconclusive
CCOC(=O)C1CCN(C(=O)c2cccc(NS(=O)(=O)c3ccc(F)c(F)c3)c2)CC1	IL-1B inflam inh -101
CCc1cc2c(=O)c(-c3nc4ccccc4n3C)c(C)oc2c(CN2CCOCC2)c1O	TDP1 cell CPT 8.2µM, DT40 TDP1 no CPT 9.2µM
COc1cc(CNC(=O)c2ccc(NC(=O)N3CCCCc4ccccc43)cc2)cc(OC)c1OC	TDP1 cell CPT 18µM, DT40 TDP1 no CPT 10µM (no result: HT1080-NT tox, HT1080 IDH1KD tx, IL-1B inflam inh)
Cn1c(SCC(=O)NN2C(=O)NC(C)(c3ccccc3)C2=O)nnc1-c1ccncc1 (stereo unspecified)	DT40 TDP1 no CPT 29.1µM
CC(C)N1CCN(CCN2CC3(CCN(C(=O)CCN)CC3)OC2=O)CC1	ALOX12 inh 18µM (no result: TDP1 cell CPT, HT1080-NT tox, DT40 TDP1 no CPT, HT1080 IDH1KD tx, IL-1B inflam inh)
CCN(CC)S(=O)(=O)c1ccc(OC(C)C)c(NC(=O)c2ccc(OC(F)F)cc2)c1	none (no result: TDP1 cell CPT, HT1080-NT tox, DT40 TDP1 no CPT, HT1080 IDH1KD tx, IL-1B inflam inh)
O=C(NCC(c1cccs1)N1CCOCC1)c1ccc(Cl)c([N+](=O)[O-])c1 (stereo unspecified)	TDP1 cell CPT inconclusive, DT40 TDP1 no CPT inconclusive, IL-1B inflam inh -94
C=C(C)c1cccc(C(C)(C)NC(=O)N2CCCC(C(N)=O)C2)c1 (stereo unspecified)	none
COc1cccc(CNC(=O)Cc2ccc(NC(=O)N3CCCCc4ccccc43)cc2)c1OC	DT40 TDP1 no CPT 18µM (no result: HT1080-NT tox, HT1080 IDH1KD tx, IL-1B inflam inh)
Cc1ccc(SCCC(=O)NCCC(C)C)cc1	none (no result: TDP1 cell CPT, HT1080-NT tox, DT40 TDP1 no CPT, HT1080 IDH1KD tx, IL-1B inflam inh)
Cc1nnc(N/N=C/c2ccccc2O)n1N	HT1080 IDH1KD tx inconclusive
CC(C)c1ccc(NC(=O)c2cc(S(=O)(=O)NCCc3ccccc3)ccc2F)cc1	TDP1 cell CPT 14.6µM, DT40 TDP1 no CPT 10.3µM (no result: HT1080-NT tox, HT1080 IDH1KD tx, IL-1B inflam inh)
Cc1[nH]c2ccc(C(=O)N(C)C3CCS(=O)(=O)C3)cc2c1C (stereo unspecified)	none (no result: TDP1 cell CPT, HT1080-NT tox, DT40 TDP1 no CPT, HT1080 IDH1KD tx, IL-1B inflam inh)
CC(C)(C)c1cc(NC(=O)CS(=O)(=O)c2ccccc2)on1	none (no result: TDP1 cell CPT, HT1080-NT tox, DT40 TDP1 no CPT, HT1080 IDH1KD tx, IL-1B inflam inh)
Cn1c2ccc(F)cc2c2nnc(SCC(=O)Nc3cccc(O)c3)nc21	DT40 TDP1 no CPT inconclusive, HT1080 IDH1KD tx inconclusive, IL-1B inflam inh -71.0
COc1ccc(/C=C(\C#N)C(=O)Nc2ccccn2)cc1	none
O=C(NCc1nnc2c(-c3nc(C4CC4)no3)cccn12)c1ccc(F)cc1Cl	none (no result: TDP1 cell CPT, HT1080-NT tox, DT40 TDP1 no CPT, HT1080 IDH1KD tx, IL-1B inflam inh)
O=C(O)COc1c(-c2ccco2)oc2ccccc2c1=O	none
COc1cc(C2C3=C(CCCC3=O)OC3=C2C(=O)CCC3)ccc1OS(=O)(=O)c1ccc(C)cc1	none (no result: TDP1 cell CPT, HT1080-NT tox, DT40 TDP1 no CPT, HT1080 IDH1KD tx, IL-1B inflam inh)
CC(=O)c1c(C)[nH]c(C(=O)OCc2c(F)cccc2Cl)c1C	TDP1 cell CPT inconclusive, DT40 TDP1 no CPT inconclusive
